# Source: PubChem BioAssay (NCATS)
# Inconclusive results are not listed. Entries that show only a call come without a potency. Calls of active or inactive are those of the source. The call rests on the fitted dose curve; in most records, active means well fitted inhibition curve with a large enough effect; inconclusive means small, poorly fitted or top-dose-only effect; inactive means flat fitted curve, though single readings scatter.
# Target: Glutathione peroxidase 1 (Homo sapiens) (UniProt P07203)
# Sequence (P07203 whole entry, looked up): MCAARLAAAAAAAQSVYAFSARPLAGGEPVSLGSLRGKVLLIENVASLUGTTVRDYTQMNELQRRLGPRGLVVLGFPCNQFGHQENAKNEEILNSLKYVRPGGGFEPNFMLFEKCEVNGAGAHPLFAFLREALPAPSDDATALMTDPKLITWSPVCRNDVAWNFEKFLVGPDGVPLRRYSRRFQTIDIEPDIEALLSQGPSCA
# Experiment: Primary qHTS Assay for Inhibitors of Recombinant Selenoprotein Glutathione Peroxidase 1 (GPX1) (AID 1845191); further: nearly all actives have a fitted effect of over 65% in size
# Details: recombinant GPX1, GR-coupled NADPH fluorescence, 15 min; series mostly up to 48.8 µM
# Outline: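 GPX1 10 nM, GR 100 nM, GSH 1 mM, NADPH 0.5 mM, CHP 0.5 mM (final). 30-min cpd preincubation, RT. Ex340/Em450 read t=0, t=15 min.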
# Potency means the concentration at half of the fitted maximal effect.
row,Structure (SMILES),Potency
1,Cc1nc2c(c(C)c1CCC(=O)N1CCN(c3ccccc3)CC1)c(=O)n(C)c(=O)n2C,inactive
2,Oc1c(C(c2ccccc2)N2CCOCC2)sc2nc(-c3ccco3)nn12 (stereo not given),inactive
3,CCCCC(=O)N(Cc1ccc(-c2ccccc2-c2nn[nH]n2)cc1)[C@H](C(=O)O)C(C)C,inactive
4,CN[C@@H]1[C@H](O[C@H]2[C@H](O[C@@H]3[C@@H](O)[C@H](O)[C@@H](N=C(N)N)[C@H](O)[C@H]3NC(=N)N)O[C@@H](C)[C@]2(O)CO)O[C@@H](CO)[C@H](O)[C@H]1O,inactive
5,C=CS(=O)(=O)N1CCCN(c2cc(NCCC(=O)O)nc(-c3ccccn3)n2)CC1,inactive
6,COc1ccc(CC(C)(C)NC[C@H](O)c2cc(O)cc3c2OCC(=O)N3)cc1,inactive
7,Nc1nc(NCc2ccccc2)c2[nH]cnc2n1,inactive
8,CCCCCCCCn1cc(CC(N)=O)c2cc(-c3cccc(C)c3)ccc21,inactive
9,CCc1nc2c(sc3nc4c(cc32)COC(C)(C)C4)c(=O)n1Cc1ccco1,inactive
10,[2H]C([2H])([2H])C(O)(CCO[C@@H](C)[C@H]1CC[C@H]2/C(=C/C=C3\C[C@@H](O)C[C@H](O)C3=C)CCC[C@]12C)C([2H])([2H])[2H],inactive
11,O=C1NC(=O)/C(=C/c2ccc3c(c2)OCO3)S1,inactive
12,Cc1c(C(=O)Nc2cccc(-c3nc4ccccc4s3)c2)oc2ccc(F)cc12,inactive
13,Clc1cccc(N2CCN(c3nc4ccccc4c4nc(-c5cccnc5)nn34)CC2)c1,inactive
14,CC[C@H](C)C1NC(=O)[C@H](Cc2ccc(O)cc2)NC(=O)[C@@H](N)CSSC[C@@H](C(=O)N2CCC[C@H]2C(=O)N[C@@H](CC(C)C)C(=O)NCC(N)=O)NC(=O)[C@H](CC(N)=O)NC(=O)[C@H](CCC(N)=O)NC1=O (stereo not given in full),inactive
15,N#Cc1ccc(-c2csc(NN=C3CCCC3)n2)cc1,inactive
16,Cc1c(OCC(F)(F)F)ccnc1C[S@@](=O)c1nc2ccccc2[nH]1,10.1 µM (active)
17,CNC(=O)c1ccccc1Oc1nc(Nc2cc(OC)c(OC)c(OC)c2)ncc1Br,inactive
18,Cc1cncc(CN2CCC(=C3c4ccc(Cl)cc4CCc4cccnc43)CC2)c1,inactive
19,CN1CCN(C(c2ccc(F)cc2)c2sc3nc(-c4ccco4)nn3c2O)CC1 (stereo not given),inactive
20,CCC(=O)O[C@]1(C(=O)COC(C)=O)CC[C@H]2[C@@H]3C[C@H](C)C4=CC(=O)C=C[C@]4(C)[C@H]3[C@@H](O)C[C@@]21C,inactive

row,Structure (SMILES),Potency
1,CC[C@@H]1CCN[C@H](C(=O)N[C@@H]([C@H]2O[C@H](SC)[C@H](O)[C@@H](O)[C@H]2O)[C@H](C)Cl)C1,inactive
2,COc1cccc(C(c2sc3nc(-c4ccco4)nn3c2O)N2CCN(C)CC2)c1 (stereo not given),inactive
3,O=C(Cn1ncc2c1-c1ccccc1OC2)N1CCN(c2ccccc2)CC1,inactive
4,O=C(O)c1ccc2nc(-c3cc(Cl)cc(Cl)c3)oc2c1,inactive
5,OC[C@H]1O[C@@H](c2ccc(F)c(Cc3cc4ccccc4s3)c2)[C@H](O)[C@@H](O)[C@@H]1O,inactive
6,COc1ccc(-c2c(C)nn3c4c(cnc23)C(=O)CC(c2ccc(C)cc2)C4)cc1 (stereo not given),inactive
7,O=[N+]([O-])c1ccc(/C=C/c2cccc(CO)n2)o1,inactive
8,N#Cc1ncccn1,inactive
9,Cn1c(/C=C/C(=O)NO)ccc1/C=C/C(=O)c1cccc(F)c1,inactive
10,Fc1ccc(N2CCN(c3nc4ccccc4c4nc(-c5ccccc5)nn34)CC2)cc1,inactive
11,O=C(c1cccc(Br)c1)N1CCC(N2CCCC2)CC1,inactive
12,Cc1ccc2nc(NC(=O)CSc3nc4c(c(=O)n3C)SC(C)C4)sc2c1 (stereo not given),inactive
13,CC(=O)OC[C@H]1O[C@@H](n2cnc(N)nc2=O)[C@H](OC(C)=O)[C@@H]1OC(C)=O,inactive
14,Cc1ccc(Nc2ncc(C(=O)N3CCN(c4ccc(F)cc4)CC3)c3ccccc23)cc1Cl,inactive
15,CCc1ccccc1N1C(=O)N(Cc2cc(=O)n3ccccc3n2)c2ccccc2S1(=O)=O,inactive
16,COc1ccc(C(=O)Nc2ccc3oc(-c4ccc(F)cc4Cl)nc3c2)cc1,inactive
17,CCCCCCCCCC(=O)OCCN1CCN(CC/C=C2\c3ccccc3Sc3ccc(C(F)(F)F)cc32)CC1,inactive
18,N=c1sc2c(n1CC(=O)c1ccc([N+](=O)[O-])cc1)CCCC2,inactive
19,CCOC(=O)N[C@@H]1CC[C@@H]2[C@@H](C1)C[C@H]1C(=O)O[C@H](C)C1[C@H]2/C=C/c1ccc(-c2cccc(F)c2)cn1 (stereo not given in full),inactive
20,CN1C2CC[C@@H]1CC(OC(=O)[C@H](CO)c1ccccc1)C2 (stereo not given in full),inactive
